# From PubChem BioAssay
# The source made the active and inactive calls. Unless noted, no rule for the calls is given here.
# Tests used:
# [1] = compounds binding Alexa647 anti-His antibody – biochemical, small-molecule microarray, 635 nm fluorescence, artefact control for SMM control protein annotation, primary screen (AID 1128); conditions: higher = more signal;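 also: score merges feature fluorescence with signal-to-noise for each printed compound spot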
# [2] = tested on: Human papillomavirus type 1a E7 protein (residues 1-88); assay: HPV1a E7 small-molecule binders, primary screen, biochemical, small-molecule microarray, residues 1-88, 635 nm (AID 1129); conditions: small-molecule microarray binding, fluorescence 635 nm; higher = more signal
# [3] = target: Focal adhesion kinase 1 (Homo sapiens) (UniProt Q05397); assay: PTK2 protein binding on printed compound slides – biochemical, small-molecule microarray, 635/667 nm fluorescence, BSA, DTT, primary screen (AID 1130); conditions: 635 nm fluorescence, higher = more signal;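 also: composite of spot emission at 667 nm and signal to noise over triplicate slides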
# Focal adhesion kinase 1 (Homo sapiens), sequence (Q05397 whole entry, looked up): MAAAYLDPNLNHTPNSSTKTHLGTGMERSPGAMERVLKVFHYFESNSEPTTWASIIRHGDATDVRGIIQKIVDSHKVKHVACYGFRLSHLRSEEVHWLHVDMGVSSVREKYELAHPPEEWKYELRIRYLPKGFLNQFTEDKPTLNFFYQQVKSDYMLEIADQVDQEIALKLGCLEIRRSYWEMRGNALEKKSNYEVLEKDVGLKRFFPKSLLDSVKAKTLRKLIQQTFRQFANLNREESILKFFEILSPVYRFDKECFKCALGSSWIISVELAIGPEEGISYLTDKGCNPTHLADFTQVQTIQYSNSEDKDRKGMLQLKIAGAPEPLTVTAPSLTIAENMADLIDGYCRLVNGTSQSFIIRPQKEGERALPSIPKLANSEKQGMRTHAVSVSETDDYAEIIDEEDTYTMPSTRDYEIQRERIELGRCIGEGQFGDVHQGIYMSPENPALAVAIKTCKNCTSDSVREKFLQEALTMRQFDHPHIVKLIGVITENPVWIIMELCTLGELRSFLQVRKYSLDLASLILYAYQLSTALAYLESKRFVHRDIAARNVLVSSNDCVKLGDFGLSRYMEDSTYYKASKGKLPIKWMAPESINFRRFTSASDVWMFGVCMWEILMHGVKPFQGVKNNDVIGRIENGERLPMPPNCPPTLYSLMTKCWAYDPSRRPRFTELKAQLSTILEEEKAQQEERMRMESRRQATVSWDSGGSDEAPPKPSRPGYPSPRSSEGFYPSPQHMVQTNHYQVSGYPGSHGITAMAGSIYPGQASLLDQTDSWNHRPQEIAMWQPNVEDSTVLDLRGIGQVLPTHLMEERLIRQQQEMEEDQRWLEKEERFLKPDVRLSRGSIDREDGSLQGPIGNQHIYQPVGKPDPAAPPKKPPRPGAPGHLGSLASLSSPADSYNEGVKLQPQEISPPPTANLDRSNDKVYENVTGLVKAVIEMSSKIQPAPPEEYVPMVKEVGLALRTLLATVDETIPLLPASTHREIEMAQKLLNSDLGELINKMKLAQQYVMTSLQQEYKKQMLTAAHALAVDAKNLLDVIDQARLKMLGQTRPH
# [4] = tested on: Fibrinogen (Alexa647-labelled); assay: Alexa647-fibrinogen binding to printed small molecules – biochemical, small-molecule microarray, 635/667 nm fluorescence, artefact control for SMM control-protein annotation, profiling panel (AID 1131); conditions: fibrinogen-A647 binding fluorescence, higher = more signal;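 also: z-score merges 667 nm fluorescence with per-spot signal-to-noise over triplicate slides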
# [5] = target: Follistatin (Homo sapiens) (UniProt P19883); assay: FST protein binding to printed compounds – biochemical, small-molecule microarray, 635/667 nm fluorescence, primary screen (AID 1132); conditions: 635 nm fluorescence, higher = more signal
# Follistatin (Homo sapiens), sequence (P19883 whole entry, looked up): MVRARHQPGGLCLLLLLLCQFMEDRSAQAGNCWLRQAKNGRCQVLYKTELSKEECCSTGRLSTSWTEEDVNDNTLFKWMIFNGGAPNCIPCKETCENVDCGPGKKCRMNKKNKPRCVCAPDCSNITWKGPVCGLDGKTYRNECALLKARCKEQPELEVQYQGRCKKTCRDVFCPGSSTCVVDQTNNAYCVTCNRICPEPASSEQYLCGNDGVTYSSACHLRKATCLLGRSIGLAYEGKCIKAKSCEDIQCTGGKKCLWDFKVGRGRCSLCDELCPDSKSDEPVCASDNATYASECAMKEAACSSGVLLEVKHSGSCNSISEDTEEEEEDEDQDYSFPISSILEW
# [6] = target: Fibroblast growth factor 2 (Homo sapiens) (UniProt P09038); assay: basic fibroblast growth factor binding to printed compounds – biochemical, small-molecule microarray, 635/667 nm fluorescence, primary screen (AID 1133); conditions: FGF2, fluorescence 635/667, higher = more signal
# Fibroblast growth factor 2 (Homo sapiens), sequence (P09038 whole entry, looked up): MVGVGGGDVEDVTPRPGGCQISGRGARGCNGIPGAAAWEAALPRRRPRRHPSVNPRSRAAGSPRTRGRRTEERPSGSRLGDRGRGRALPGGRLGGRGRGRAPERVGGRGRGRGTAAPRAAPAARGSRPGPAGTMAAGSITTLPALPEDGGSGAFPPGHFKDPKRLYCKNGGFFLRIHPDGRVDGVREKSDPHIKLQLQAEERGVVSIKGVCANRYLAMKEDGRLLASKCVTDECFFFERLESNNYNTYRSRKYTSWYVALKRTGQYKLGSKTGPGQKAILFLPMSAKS
# [7] = JC-1 mitochondrial potential readout, lung cancer cells – cell-based, A549, JC-1 fluorescence, basal, 24 h, 100 nL, profiling panel (AID 1138); conditions: higher = more signal;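 also: A549 lung adenocarcinoma cells under basal conditions with no added stimulus; test concentration not given here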
# [8] = tested on: Lefty1; assay: Lefty1 protein binding to printed compounds – biochemical, small-molecule microarray, 635/667 nm fluorescence, primary screen (AID 1139); conditions: fluorescence 635/667, higher = more signal
# [9] = tested on: wheat germ agglutinin (Triticum aestivum), Alexa647-labelled; assay: Alexa647-WGA lectin binding to printed small molecules – biochemical, small-molecule microarray, 635/667 nm fluorescence, artefact control for SMM control-protein annotation, profiling panel (AID 1140); conditions: WGA-A647 binding, 635 nm fluorescence, higher = more signal;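 also: score merges 667 nm feature emission with signal to noise over triplicate slides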
# [10] = target: Luciferin 4-monooxygenase (Photinus pyralis) (UniProt P08659); assay: inhibition of purified Photinus pyralis luciferase – biochemical, luminescence, purified enzyme, 2006 set, primary screen (AID 1141); conditions: purified firefly luciferase, SteadyGlo luminescence, 30 min; higher = more signal, called active from +8 up or from −8 down;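 also: cell-free assay with purified firefly luciferase at 100 ng per well in PBS; test concentration not given here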
# Luciferin 4-monooxygenase (Photinus pyralis), sequence (P08659 whole entry, looked up): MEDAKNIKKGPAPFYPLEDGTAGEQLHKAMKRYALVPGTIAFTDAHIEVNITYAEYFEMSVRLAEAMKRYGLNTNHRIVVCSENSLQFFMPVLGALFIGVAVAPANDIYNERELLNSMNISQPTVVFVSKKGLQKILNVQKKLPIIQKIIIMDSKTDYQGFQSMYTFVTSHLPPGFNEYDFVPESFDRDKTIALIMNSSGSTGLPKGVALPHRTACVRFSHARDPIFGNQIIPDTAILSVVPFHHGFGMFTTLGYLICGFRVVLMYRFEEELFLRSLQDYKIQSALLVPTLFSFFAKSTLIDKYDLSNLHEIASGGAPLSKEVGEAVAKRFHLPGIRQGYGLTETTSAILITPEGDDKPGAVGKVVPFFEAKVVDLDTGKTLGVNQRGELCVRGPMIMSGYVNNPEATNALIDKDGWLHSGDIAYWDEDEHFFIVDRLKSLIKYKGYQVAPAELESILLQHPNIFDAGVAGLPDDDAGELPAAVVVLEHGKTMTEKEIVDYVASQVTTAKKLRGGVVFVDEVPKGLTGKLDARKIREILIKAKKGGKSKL
# [11] = tested on: Wnt5a (protein binding on small-molecule microarray); assay: small molecules binding Wnt5a protein – biophysical, small-molecule microarray, 635/667 nm fluorescence, primary screen (AID 1142); conditions: 635 nm fluorescence, higher = more signal;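 also: fluorescence read at 667 nm with signal to noise per printed feature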
# [12] = ATP-based viability of Huh7 replicon cells – cell-based, CellTiter-Glo luminescence, basal, 48 h, cytotoxicity control for HCV replication inhibitor project, primary screen (AID 1143); conditions: higher = more signal, called active from +8 up or from −8 down;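 also: Huh7 hepatoma cells carrying a hepatitis C replication reporter with no stimulus; test concentration not given here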
# [13] = Pseudomonas biofilm growth suppression – PAO1 strain, BacTiter-Glo luminescence, LB-PBS, primary screen (AID 1144); conditions: P. aeruginosa PAO1 biofilm, 12 h, higher = more signal
# [14] = basal CRE-LacZ reporter activity in PC12 – cell-based, unstimulated, primary screen (AID 1145); conditions: no forskolin, luminescence, 4.5 h, higher = more signal, called active from +8 up or from −8 down
# [15] = forskolin-driven CRE-LacZ activity in PC12 – cell-based, CRE-LacZ reporter, forskolin-stimulated, primary screen (AID 1146); conditions: luminescence, 4.5 h, higher = more signal, called active from +8 up or from −8 down;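 also: PC12 cells with 6xCRE LacZ reporter stimulated by forskolin 10 µM; beta-galactosidase reporter signal reflecting CREB driven transcription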
# [16] = target: Streptavidin (Streptomyces avidinii) (UniProt P22629); assay: compounds binding control protein streptavidin – biophysical, small-molecule microarray, 635/667 nm fluorescence, artefact control for SMM compound annotation, primary screen (AID 1147); conditions: higher = more signal;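 also: signal reflects streptavidin binding to arrayed compounds as a control protein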
# Streptavidin (Streptomyces avidinii), sequence (P22629 whole entry, looked up): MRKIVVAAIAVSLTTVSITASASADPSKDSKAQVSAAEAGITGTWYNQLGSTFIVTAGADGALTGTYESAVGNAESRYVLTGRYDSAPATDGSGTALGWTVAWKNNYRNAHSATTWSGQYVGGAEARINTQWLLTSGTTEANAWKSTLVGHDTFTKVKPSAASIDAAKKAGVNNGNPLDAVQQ
# [17] = probe aInhba binding on compound microarray – biochemical, small-molecule microarray, 635/667 nm fluorescence, primary screen (AID 1148); conditions: higher = more signal;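 also: score merges 667nm spot fluorescence with signal-to-noise for antibody binding to printed compounds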
# [18] = target: Torsin-1A (Homo sapiens) (UniProt O14656); assay: TOR1A wild-type binding on microarray – cell lysate, small-molecule microarray, lysate, 635/667 nm, primary screen (AID 1149); conditions: COS7 hTOR1A-WT lysate, 635 nm fluorescence, higher = more signal
# Torsin-1A (Homo sapiens), sequence (O14656 whole entry, looked up): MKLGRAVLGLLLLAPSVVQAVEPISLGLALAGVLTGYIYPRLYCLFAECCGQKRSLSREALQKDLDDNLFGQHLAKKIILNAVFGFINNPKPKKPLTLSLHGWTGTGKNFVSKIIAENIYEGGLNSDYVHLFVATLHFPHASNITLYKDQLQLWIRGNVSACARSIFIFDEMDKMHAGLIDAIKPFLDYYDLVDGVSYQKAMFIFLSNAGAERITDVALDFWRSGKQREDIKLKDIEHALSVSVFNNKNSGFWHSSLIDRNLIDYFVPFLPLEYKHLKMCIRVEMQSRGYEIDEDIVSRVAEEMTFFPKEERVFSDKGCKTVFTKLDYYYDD
# [19] = target: Torsin-1A (Homo sapiens) (UniProt O14656); assay: torsin A mutant lysate binding on microarrays – cell lysate, small-molecule microarray, COS7 lysate, 635/667 nm fluorescence, primary screen (AID 1150); conditions: COS7 hTOR1A mutant lysate, 635 nm fluorescence, higher = more signal;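 also: score pools 667 nm emission and signal to noise measuring lysate protein binding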
# [20] = tested on: Sonic hedgehog protein (Shh); assay: Sonic hedgehog microarray binding compounds – biochemical, small-molecule microarray, 635/667 nm fluorescence, primary screen (AID 1151); conditions: 635 nm fluorescence, higher = more signal;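 also: Shh protein binding to compounds spotted on small-molecule microarray slides; score combines spot fluorescence intensity with signal-to-noise across triplicate slides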
SMILES,composite z-score [1],composite z-score [2],composite z-score [3],composite z-score [4],composite z-score [5],composite z-score [6],z-score [7],composite z-score [8],composite z-score [9],z-score [10],composite z-score [11],z-score [12],z-score [13],z-score [14],z-score [15],composite z-score [16],composite z-score [17],composite z-score [18],composite z-score [19],composite z-score [20]
C=COC[C@H]1CN2[C@@H](CC[C@@H](C)[C@@H]2c2ccc(Br)cc2)C(=O)O1,1.25,0.394,0.0351,0.673,0.504,0.706,0.587,0.51,0.276,-2.84 (inactive),0.52,-0.443 (inactive),-1.13 (inactive),1.59 (inactive),-0.212 (inactive),-0.0488,0.027,0.594,0.0658,1.2
C[C@@H]1C=CCC(=O)OC[C@H](C)C(=O)N2CCC[C@H]2C(=O)OC1,2.67,0.589,-0.344,-0.592,1.31,1.74,-0.741,1.59,-0.273,1.1 (inactive),0.15,0.111 (inactive),-0.736 (inactive),-0.264 (inactive),-0.0697 (inactive),0.245,-0.21,3.08,2.85,2.33
CCOc1ccc(N2C(=O)/C(=C/C=C/c3ccccc3OC)S(=O)(=O)C2c2cccc([N+](=O)[O-])c2)cc1 (stereo not given),-0.359,0.339,0.0604,0.441,0.475,0.235,2.31,0.23,0.432,-0.889 (inactive),-0.0676,-4.29 (inactive),-1.57 (inactive),0.0026 (inactive),-1.2 (inactive),0.27,-0.0596,1.94,0.184,0.37
C[C@@H](c1ccccc1)N1C(=O)[C@H]2[C@H]3[C@H](O)C=CC(=O)[C@@H]3CC[C@H]2C1=O,0.299,0.492,-0.0464,0.392,0.503,0.104,0.107,0.752,0.204,-0.62 (inactive),-0.143,-1.8 (inactive),0.715 (inactive),0.247 (inactive),-0.323 (inactive),0.831,0.0422,0.445,0.0746,0.593
CCOC(=O)[C@H](Cc1ccccc1)NC(=O)CCC1CC(OC(=O)NCc2ccc3c(c2)OCO3)CC2(CCCC(COC(=O)NCC3CCCCC3)O2)O1 (stereo not given in full),0.273,1.18,0.188,0.91,0.904,0.48,0.491,0.876,0.206,0.986 (inactive),0.0472,-0.734 (inactive),-0.0126 (inactive),-0.613 (inactive),-0.177 (inactive),0.592,-0.0289,-0.407,0.538,1.36
COc1cccc([C@H]2Oc3ccc(OC)cc3C(=NOC(C)CN3CCCc4nc(C)c(C)cc43)[C@@H]2O)c1 (stereo not given in full),2.41,0.857,0.394,-0.712,0.073,0.125,0.128,0.809,-0.299,0.149 (inactive),0.35,-0.252 (inactive),1.28 (inactive),2.71 (inactive),-0.0145 (inactive),-0.504,0.0442,0.433,0.27,0.478
COc1ccc(O[C@H]2C=C[C@@H](c3ccccc3)O[C@@H]2COC(=O)CCC(C)=NOC[C@@H](C)[C@H](OCc2ccccc2)C(C)C)cc1,0.904,-0.834,-0.592,-1.24,-0.865,-0.621,-0.345,-0.338,-0.606,1.05 (inactive),-0.348,-1.55 (inactive),-0.0552 (inactive),-0.901 (inactive),0.468 (inactive),-0.892,-0.203,-0.416,-0.632,-0.155
COC(=O)[C@@H]1CC[C@H](C)[C@@H](c2ccc(C)cc2)N1C(=O)c1ccc(C=NOC[C@@H](O)COCc2ccco2)cc1,0.373,-1.79,-0.574,-1.68,-0.526,-1.18,-0.245,-1.09,-0.893,0.193 (inactive),-0.523,-1.83 (inactive),1.18 (inactive),5.89 (inactive),-0.309 (inactive),-1.24,-0.341,-1.72,-2.05,-0.334
CO[C@@H]1COC(=O)[C@@H]2CCCN2C(=O)[C@@H](C)COC(=O)[C@H](COCc2ccccc2)NC(=O)CC=C[C@H]1C,0.284,0.692,0.0252,0.385,0.421,0.27,-0.714,0.698,-0.07,0.951 (inactive),-0.127,-0.388 (inactive),-0.623 (inactive),-0.799 (inactive),0.435 (inactive),0.107,-0.172,0.999,0.121,0.731
CO[C@H]1COC(=O)CC=C[C@H](C)[C@@H](NS(=O)(=O)c2ccc(C)cc2)COC(=O)CC=C[C@@H]1C,2.79,0.0835,0.0018,0.0607,0.932,0.585,-0.662,0.819,-0.0118,-0.277 (inactive),0.0341,-1.82 (inactive),-0.63 (inactive),-0.971 (inactive),-0.562 (inactive),-0.0767,-0.127,0.693,0.722,0.936
